Screening results as filed in PubChem BioAssay.
KB-3-1 tox: kills parental KB-3-1 adenocarcinoma cells; KB-3-1 viability, CellTiter-Glo ATP luminescence, 72 h; Potency, µM (highest dose often 46.1 µM), hits mostly cytotoxic; actives 1.4% (n = 400,000); AID 1347075; also: nearly all actives have a fitted effect of over 60% in size
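Screening of KB-3-1 cells (DMEM, 10% FBS, phenol-red free) ran from lowest to highest compound concentration; after 72 h at 37 °C viability was read luminescently and curves fitted.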
KB-V1 MDR tox: KB-V1 MDR subline cytotoxicity; KB-V1 MDR cells viability, CellTiter-Glo, 72 h; actives 3.4% (n = 400,000); Potency, µM (highest dose often 46.1 µM), actives largely listed as cytotoxic; also: nearly all actives have a fitted effect of over 60% in size
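Readout: CellTiter-Glo luminescence, 10 min after addition. Cells: KB-V1 MDR subline, 72 h at 37 degrees C with compound. Analysis: corrected, normalized data fitted to concentration-effect curves.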
HT1080 IDH1KD tx: toxicity to HT-1080 IDH1 knockdown cells (counter line) | HT-1080 IDH1 knockdown viability, ATP luminescence, 48 h | Potency, µM (titrated, usually from 46.1 µM), hits mostly cytotoxic | actives 2% (n = 360,000) | AID 686971
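Assay cells: HT-1080 with IDH1 knockdown, 750 per well, RPMI/5% FBS. Exposure: 48 h at 37 °C following 2 h pre-incubation. Read: CellTiter-Glo luminescence; fitted concentration-response, curve class assigned.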
HT1080-NT tox: kills 2HG-producing HT-1080-NT fibrosarcoma cells. HT-1080-NT fibrosarcoma viability, CellTiter-Glo ATP luminescence, 48 h. actives 1.6% (n = 360,000). Potency, µM (top dose mostly 46.1 µM), actives largely listed as cytotoxic. AID 686970;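 also: NT is the 2HG producing partner of a matched IDH1 knockdown line; nearly all actives have a fitted effect of over 55% in size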
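Toxicity toward the 2HG-producing NT line was scored as %Activity, normalised to DMSO and no-cell wells, from CellTiter-Glo luminescence after 48 hours' treatment.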
A number is an active result; n = inactive; u = inconclusive; x = no result shown; [ ] = dose if it differs, or a comment. In the library only some 5.7% were active in any assay of this set; here they are far more common. Calls follow the shape of the dose curve; as a rule, active = well fitted curve in the direction sought with a large enough effect; inconclusive = small, poorly fitted or top-dose-only effect, or another doubt; inactive = no such curve, though single readings can be large; an effect the other way counts as inactive or inconclusive.

SMILES	KB-3-1 tox	KB-V1 MDR tox	HT1080 IDH1KD tx	HT1080-NT tox
Cc1cc(S(=O)(=O)NCc2ccccc2)ccc1OCC(=O)Nc1cccc([N+](=O)[O-])c1	n	13µM	u	n
Clc1ccc(-c2nc3cnccn3c2Nc2ccc3c(c2)OCO3)cc1	n	n	n	n
CCOC(=O)[C@]12CCCC=C1N(Cc1ccc3c(c1)OCO3)C(=O)[C@H](CC(=O)NCCCOC)C2	n	n	n	n
CC1CC(C)CN(c2nc(NCc3ccco3)nc(N)c2[N+](=O)[O-])C1 (configuration not stated)	u	u	n	n
CCN(CC)CCCNc1nc2ccccc2c2[nH]c3ccc(OC)cc3c12	u	16µM	21µM	u
CC(=O)Nc1ccc(/C=C/c2ccnc3ccccc23)cc1	n	n	x	x
CC(OC(=O)C1CCN(c2ccc(C(F)(F)F)cn2)CC1)C(=O)NC1CCCCC1C (configuration not stated)	n	23µM	n	n
Cn1c(CCCOc2ccc(Cl)cc2Cl)nnc1SCC(=O)Nc1cccc(F)c1	n	n	n	u
CCc1ccc(-c2cc(C)no2)cc1S(=O)(=O)N1CCN(c2ccccn2)CC1	u	u	n	u
CN(Cc1ccc(F)cc1)C(=O)c1cccc(S(=O)(=O)N2CCN(c3ccc(F)cc3)CC2)c1	13µM	u	n	u
CN(C)CCNc1ncnc2c1ncn2[C@H]1CN(Cc2ccc(F)cc2)C[C@@H](CO)O1	8.2µM	n	n	n
CCCCCCCCCC[Si](C)(C)CCC(=O)N[C@@H](Cc1ccc(C)cc1)c1ccccc1	n	n	x	x
CCOC(=O)[C@H]1[C@H]2COc3ccc(C)cc3[C@@H]2N2C(=O)c3cc(F)c(F)cc3NC(=O)[C@@]12C	u	n	n	n
C=C(C)c1cccc(C(C)(C)NC(=O)Nc2cc(C)ccc2OC)c1	n	8.2µM	n	n
O=C(NC1=C(Nc2ccc(Cl)cc2)C(=O)c2ccccc2C1=O)c1ccccc1	18.4µM	20.6µM	n	u
O=C(O)c1ccccc1Nc1ccc([N+](=O)[O-])cc1	9.2µM	u	u	u
CN1CCc2c(OCC(=O)N3CCC(Cc4ccccc4)CC3)cccc2C1=O	18µM	u	n	n
C(=C\CSc1nnnn1-c1ccccc1)/CSc1nnnn1-c1ccccc1	n	u	n	n
CCOC(=O)c1cc2cc(OC)ccc2n1C1CCN(CCc2ccccc2)CC1	u	n	18.4µM	u
N#Cc1ccc(OCC(O)CN2CCC(C(O)(c3ccccc3)c3ccccc3)CC2)cc1 (configuration not stated)	n	n	u	n
COc1cc(/C=N/NC(N)=O)c(Br)cc1OCC(=O)Nc1ccccc1C	n	n	n	n
COc1cc(CN(C2CCCCC2C)S(=O)(=O)c2ccc(S(=O)(=O)NC3CC3)cc2)cc(OC)c1OC (configuration not stated)	u	n	n	n
N=C1S/C(=C\c2ccccc2F)C(=O)N1c1ccc(F)cc1	n	n	n	n
Cc1cc(N2CCN(C(=O)c3ccco3)CC2)c2ccccc2n1	u	n	n	n
CC(=O)N1CCCC1c1nc2ccccc2n1Cc1cccc(Cl)c1 (configuration not stated)	n	n	x	x
SMILES	KB-3-1 tox	KB-V1 MDR tox	HT1080 IDH1KD tx	HT1080-NT tox
CCCCCc1nn2cc(-c3ccccc3)nc2s1	n	n	x	x
NC1=NC(=O)S/C1=C\c1ccc(F)cc1	n	n	u	23.1µM
O=C(O)CCCCCN1C(=O)/C(=C/c2cn(-c3ccccc3)nc2-c2cccs2)SC1=S	n	n	u	u
O=C1C2=C(Nc3ccccc3SC2c2ccc(C(F)(F)F)cc2)c2ccccc21 (configuration not stated)	u	16µM	x	x
O=C(CSc1ccc2ccccc2c1Br)Nc1cccc(S(=O)(=O)NC2=NCCCCC2)c1	n	n	16µM	18µM
CCCCNC(=O)c1ccc(-c2nc(CN3CCc4ccccc43)c(C)o2)cc1	u	5.17µM	x	x
CCn1c2c(c(=O)n3ncc(C(=O)Nc4ccc(C(=O)OC)cc4)c13)CN(Cc1ccc(OC)cc1)CC2	n	n	x	x
Cc1ccc(CN(C)C(=O)c2cccc(S(=O)(=O)N3CCN(c4ccccc4)CC3)c2)cc1	u	18µM	n	n
CCOC(=O)N1CCN(S(=O)(=O)c2ccc3c(c2)SC(C)C(=O)N3)CC1 (configuration not stated)	u	4.61µM	n	n
CCCOc1ccc2oc(=O)c3c(c2c1)CCCN3C(=O)CN1CCN(c2ncccn2)CC1	n	n	n	n
Cc1cc(Oc2ccccc2)nc(NCc2ccccc2)n1	16.4µM	20.6µM	n	n
O=C(Nc1nc(-c2ccccn2)cs1)C1CC1	u	n	n	n
COc1cccc(-c2cc(C(=O)NCC3CCCO3)c3ccccc3n2)c1 (configuration not stated)	n	12µM	n	n
Cc1cc(C(=O)COC(=O)c2ccc(N)c([N+](=O)[O-])c2)c(C)n1-c1ccc2c(c1)OCO2	u	u	u	n
Cc1cccc(N2CCN(C(=O)Cc3cn(C)c4ccccc34)CC2)c1C	u	18µM	u	u
Cc1ccnc2ccc([N+](=O)[O-])cc12	n	u	x	x
COc1cc(OC)c2c(-c3cccc(-c4ccc(OC)c(OC)c4)c3)cc(=O)oc2c1	n	n	u	u
Cc1cc(Cl)ccc1NC(=O)CN(c1ccccc1Br)S(C)(=O)=O	n	n	x	x
CCOC(=O)C1C(=O)C(C(C)=O)C(=O)CC1CC(C)SCC (configuration not stated)	n	21µM	n	n
CCCCN(CC)CCCNC(=O)CS(=O)(=O)Cc1nc(-c2ccc(C)cc2)oc1C	n	n	x	x
O=C(CN(C(=O)c1ccc(Cl)cc1)C1CCCCC1)Nc1ccc(Cl)c([N+](=O)[O-])c1	n	14.6µM	u	u
CCC1CCCCN1S(=O)(=O)c1ccc(NC(=O)c2cc(=O)c3c(C)cc(C)cc3o2)cc1 (configuration not stated)	n	u	x	x
CCCNC(=O)c1ccc2c(c1)N=C(CCC)c1ccccc1S2	0.73µM	n	x	x
Cc1cc(/C=C\c2ccc3cc(N(C)C)ccc3[n+]2C)c(C)n1-c1ccccc1	4.6µM	u	1.5µM	0.92µM
CCOc1ccc(NC(=O)c2sc3nc4c(cc3c2N)CN(Cc2ccccc2)CC4)cc1	n	n	x	x
SMILES	KB-3-1 tox	KB-V1 MDR tox	HT1080 IDH1KD tx	HT1080-NT tox
O=C(NC(c1ccc(Cl)cc1)c1c(O)ccc2ccccc12)c1ccccc1 (configuration not stated)	u	21µM	u	u
O=C(Nc1ccc(N2CCCCC2)c(Cl)c1)c1ccc(N2CCOCC2)c([N+](=O)[O-])c1	n	u	n	n
Cn1nc(-c2ccccc2)c(CO)c1Oc1cccc(C(F)(F)F)c1	n	n	n	n
COC(=O)Cn1c(=O)c2cccn2c2ccc(F)cc21	n	n	x	x
CCOC(=O)[C@@H](C)N(C(=O)OC(C)(C)C)S(=O)(=O)N(Cc1ccccc1)[C@@H](C(=O)OC)C(C)C	n	n	x	x
CC(=O)c1ccc(N2CCN(c3ncnc4onc(-c5ccc(Cl)cc5)c34)CC2)cc1	n	n	x	x
